DT40 TDP1 CPT: qHTS for Inhibitors of human tyrosyl-DNA phosphodiesterase 1 (TDP1): qHTS in cells in presence of CPT; AID 686979, 2013; chicken DT40 Tdp1-/-;hTDP1 cells + 20 nM CPT, ATP luminescence, 48 h; Potency, µM (top dose mostly 46.2 µM), without a hit: at the highest dose activity change, negative = growth inhibition, actives largely listed as inhibitors; 420,000 compounds, 12% hits; note: potency is the fitted concentration of half-maximal effect; % is set by controls: 0 for no effect and ±100 for the full control effect; nearly all actives have a fitted effect of over 55% in size
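Chicken DT40 Tdp1-/- cells stably complemented with human TDP1 were seeded at 400 cells/well in medium containing 20 nM camptothecin, exposed to pin-transferred compounds, and grown at 37 °C for at least 48 hr. Viability was read as ATP luminescence.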
TDP1 block: qHTS Assay for Inhibitors of Tyrosyl-DNA Phosphodiesterase (TDP1); recombinant TDP1, AlphaScreen DNA substrate cleavage; Potency, µM (highest dose often 130 µM), inactives show top-dose activity change, negative = inhibition, actives largely listed as inhibitors; 350,000 compounds, 0.28% hits; AID 485290, 2010; note: potency is the fitted concentration of half-maximal effect; % is set by controls: 0 for no effect and ±100 for the full control effect; nearly all actives have a fitted effect of over 40% in size
Target sequence (Q9NUW8 whole entry, looked up): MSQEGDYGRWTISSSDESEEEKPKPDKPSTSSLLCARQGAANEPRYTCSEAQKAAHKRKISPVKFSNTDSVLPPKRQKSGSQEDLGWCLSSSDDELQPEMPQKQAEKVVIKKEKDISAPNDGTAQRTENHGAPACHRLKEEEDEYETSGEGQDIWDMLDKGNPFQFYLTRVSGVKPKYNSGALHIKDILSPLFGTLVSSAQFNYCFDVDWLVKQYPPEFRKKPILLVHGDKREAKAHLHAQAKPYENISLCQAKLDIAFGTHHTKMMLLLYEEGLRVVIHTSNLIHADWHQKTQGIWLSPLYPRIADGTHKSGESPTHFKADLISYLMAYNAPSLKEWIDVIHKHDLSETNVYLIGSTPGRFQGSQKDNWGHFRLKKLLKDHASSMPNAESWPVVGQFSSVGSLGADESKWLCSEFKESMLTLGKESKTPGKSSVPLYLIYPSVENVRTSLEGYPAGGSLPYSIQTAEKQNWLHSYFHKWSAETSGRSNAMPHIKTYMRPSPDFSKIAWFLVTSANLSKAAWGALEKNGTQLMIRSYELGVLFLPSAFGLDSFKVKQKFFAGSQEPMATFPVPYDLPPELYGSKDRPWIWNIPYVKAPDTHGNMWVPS
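Here, a 5' biotin and 3' phosphotyrosine-FITC DNA oligonucleotide reports Tdp1 activity: intact substrate bridges AlphaScreen beads, while cleavage leaves a 3' phosphate and drops signal. All incubations at room temperature.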
HepG2 viability: qHTS for Inhibitors of TGF-b: Cytotox Counterscreen; HepG2 CAGA-GFP viability, ATP luminescence, 18 h; Potency, µM (doses to about 46.1 µM), for inactives: at the top dose activity change, negative = cytotoxicity, most hits filed as cytotoxic; 410,000 compounds, 0.76% hits; AID 588856, 2011; note: potency is the fitted concentration of half-maximal effect
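CellTiter-Glo luminescence gave cytotoxicity after 18 hours at 37 degrees C. The cells were HepG2 CAGA-GFP in 1% FBS DMEM, stimulated with 500 pg/mL TGF-beta after compound addition. %Activity was normalised to no-cell wells (complete cell-killing) and DMSO (no toxicity), and curves were fitted and classified.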
DT40 TDP1 no CPT: qHTS for Inhibitors of human tyrosyl-DNA phosphodiesterase 1 (TDP1): qHTS in cells in absence of CPT | AID 686978, 2013 | Potency, µM (highest dose often 46.2 µM), for the others: top-dose activity change, negative = growth inhibition, actives largely listed as inhibitors | 420,000 compounds, 15% hits | DT40 Tdp1-/- hTDP1 cells, no CPT, ATP luminescence, 48 h; note: potency is the fitted concentration of half-maximal effect; % is set by controls: 0 for no effect and ±100 for the full control effect; nearly all actives have a fitted effect of over 55% in size
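A cellular qHTS used chicken DT40 cells lacking endogenous Tdp1 but carrying stably transfected human TDP1. Compounds were applied without camptothecin, and cell growth kinetics were judged by ATP-dependent luminescence after ≥48 hr.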
TGFb SMAD3 inh: qHTS for Inhibitors of TGF-b; HepG2 CAGA-GFP TGF-b/SMAD3 reporter, GFP fluorescence, 18 h; TGF-beta stimulated, 500 pg/mL final; 410,000 compounds, 1.2% hits; Potency, µM (titrated, usually from 46.1 µM), without a hit: top-dose activity, negative = inhibition, usual class: inhibitors; note: potency is the fitted concentration of half-maximal effect; % is set by controls: 0 for no effect and ±100 for the full control effect; nearly all actives have a fitted effect of over 65% in size
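TGF-beta reporter screen: HEPG2 CAGA-GFP, 1% FBS, 500 pg/mL TGF-beta final, 18 h; per-cell GFP summed per well; curves fitted and categorized by class.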
IL-1B inflam inh: qHTS for Inhibitors of Inflammasome Signaling: IL-1-beta AlphaLISA Primary Screen; THP-1 LPS/ATP IL-1B secretion, AlphaLISA, 16 h; active compounds read low; activity change, % at 57.5 µM; 360,000 compounds, 4.7% hits; in the data active = activity change below about -50%; inconclusive = mostly about -30% to -49%; note: % is set by controls: 0 for no effect and ±100 for the full control effect
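Secreted IL-1B measured by AlphaLISA bead assay after 16 h compound exposure of THP-1 cells; compounds (final up to 57.5 uM) added 1 h before LPS (250 ng/mL) and ATP (1.25 mM) stimulation; lower signal means less secretion.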
Starred values were filed as active, the others as inactive; ? = inconclusive; · = no result given. Most compounds without a hit are left out; they make up all but 19% or so of the library. Unless noted, calls come from the whole dose curve; as a rule, active = well fitted curve in the direction sought with a large enough effect; inconclusive = small, poorly fitted or top-dose-only effect, or another doubt; inactive = no such curve, though single readings can be large; an effect the other way counts as inactive or inconclusive.

SMILES | DT40 TDP1 CPT | TDP1 block | HepG2 viability | DT40 TDP1 no CPT | TGFb SMAD3 inh | IL-1B inflam inh
O.O.O.O.O.O.O.O=S(=O)([O-])[O-].[Co+2] | -23% | 2% | · | -17% | · | ·
C=CCOc1ccc(Br)cc1/C=C1/SC(=Nc2ccc(C(=O)O)cc2)NC1=O | -17% | 79µM* | -3% | 13% | 3% | 0
Cc1cc(Br)c(NC(=O)CCl)c(Br)c1 | -50% | -2% | -5% | ? | ? | ?
CCOc1cccc(C(=O)NC(=S)Nc2cccc(NC(=O)c3ccccc3Cl)c2)c1 | ? | -3% | -24% | 21µM* | ? | ?
CCc1cccc(NC(=O)CCS(=O)(=O)c2ccc3nc(C)sc3c2)c1 | ? | 3% | -2% | ? | -39% | ·
COc1ccc(N2CCN(Cc3nc4scc(-c5cccs5)c4c(=O)[nH]3)CC2)cc1 | -8% | 0% | 20% | ? | 0% | -69*
CC1C(=O)N(Cc2ccc([N+](=O)[O-])cc2)c2ccccc2N1C(=O)c1c(F)cccc1F (centres undefined) | ? | · | -10% | 16µM* | -22% | ?
CCCn1nc(C(=O)Nc2ccc3nc(N4CCOCC4)sc3c2)ccc1=O | 9.2µM* | -8% | -16% | 10µM* | -20% | 17
Cc1nn2c(=O)cc(COC(=O)c3ccc(NC(=O)c4cccs4)cc3)nc2s1 | 16µM* | -4% | -35% | 15µM* | -18% | ·
O=C(Nc1ccc(N2CCOCC2)cc1)c1nc2ccccc2s1 | 1% | 6% | -24% | -8% | 0% | 34
COc1ccc(CNC(=O)CSc2nccn(-c3ccc(F)c(F)c3)c2=O)cc1 | -6% | -7% | -2% | -18% | -5% | 18
CCOC(=O)C1(C)CCCN1C(=O)c1ccccc1F (centres undefined) | -12% | · | -1% | -13% | -18% | 32
CC(C)(C)C(=O)NC1CC(=O)N(c2ccc3c(c2)OCCO3)C1 (centres undefined) | -1% | -5% | 3% | 13% | 17% | ·
Cc1cc(SCC(=O)NN)c2cc(Br)ccc2n1 | ? | 8% | -75% | ? | ? | -92*
CCOc1ccc(C2C(=O)N(C3CCCCC3)CC(=O)N2Cc2ccc(F)cc2)cc1OC (centres undefined) | ? | 13% | -7% | -23% | -4% | ·
CC(C)NC(=S)NC(c1ccccc1)(c1ccccc1)c1ccccc1 | ? | · | -26% | 23µM* | ? | -1
Cc1noc(C)c1-c1ccc2ncnc(NCc3ccc4c(c3)OCO4)c2c1 | · | 11% | · | · | · | ·
Cc1ccc(-c2csc(NC(=O)c3ccc4c(=O)n5c(nc4c3)CCCCC5)n2)cc1 | 10µM* | 3% | -4% | 13µM* | -27% | 0
COC(=O)c1cc(OC)c(OC)cc1NCC(=O)Nc1ccc(C)cc1 | -23% | 3% | 7% | -11% | -4% | -52*
CCCn1c(=O)c2sccc2n2c(CCCC(=O)Nc3cccc(CC)c3)nnc12 | 23µM* | 0% | -21% | ? | ? | ·

Compound activity deposited in PubChem BioAssay by National Center for Advancing Translational Sciences (NCATS).
